Laboratory results as given in PubChem BioAssay (Tox21).
Results filed as inconclusive are left out. Calls of active or inactive are those of the source. Unless noted, the call rests on the fitted dose curve.

Assays:
[1] = molecular target: Gonadotropin-releasing hormone receptor (Homo sapiens) (UniProt P30968); assay: Human gonadotropin-releasing hormone receptor (GnRHR) small molecule agonists, calcium flux assay in GnRHR-HEK293 cells (AID 1920063); further: on the % scale 0 is the no-effect control and ±100 the full control effect; nearly all actives have a fitted effect of over 35% in size
Sequence of Gonadotropin-releasing hormone receptor (Homo sapiens) (P30968 whole entry, looked up): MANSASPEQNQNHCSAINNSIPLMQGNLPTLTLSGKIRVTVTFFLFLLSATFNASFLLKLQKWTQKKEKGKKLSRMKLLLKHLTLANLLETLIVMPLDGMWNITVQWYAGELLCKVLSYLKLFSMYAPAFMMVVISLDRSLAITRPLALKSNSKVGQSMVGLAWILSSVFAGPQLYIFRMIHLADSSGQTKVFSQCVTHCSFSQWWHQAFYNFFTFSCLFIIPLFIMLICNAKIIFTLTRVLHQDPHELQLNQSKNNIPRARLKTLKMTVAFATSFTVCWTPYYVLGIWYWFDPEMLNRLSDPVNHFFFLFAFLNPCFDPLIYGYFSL
Outline: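 HEK293 cells stably expressing human GnRHR were dye-loaded for 1 h at 37 C. Compound was added in agonist mode and fluorescence (Ex/Em 480/540) recorded kinetically for 3 min. Fifteen concentrations, triplicates.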

[2] = molecular target: KiSS-1 receptor (Homo sapiens) (UniProt Q969F8); assay: Human kisspeptin (KISS1R) small molecule agonists, calcium flux assay in KISS1R-HEK293 cells (AID 1920064; active means well fitted curve in the direction sought with a large enough effect in the repeat runs; an effect the other way counts as inactive or inconclusive; further: on the % scale 0 is the no-effect control and ±100 the full control effect)
Sequence of KiSS-1 receptor (Homo sapiens) (Q969F8 whole entry, looked up): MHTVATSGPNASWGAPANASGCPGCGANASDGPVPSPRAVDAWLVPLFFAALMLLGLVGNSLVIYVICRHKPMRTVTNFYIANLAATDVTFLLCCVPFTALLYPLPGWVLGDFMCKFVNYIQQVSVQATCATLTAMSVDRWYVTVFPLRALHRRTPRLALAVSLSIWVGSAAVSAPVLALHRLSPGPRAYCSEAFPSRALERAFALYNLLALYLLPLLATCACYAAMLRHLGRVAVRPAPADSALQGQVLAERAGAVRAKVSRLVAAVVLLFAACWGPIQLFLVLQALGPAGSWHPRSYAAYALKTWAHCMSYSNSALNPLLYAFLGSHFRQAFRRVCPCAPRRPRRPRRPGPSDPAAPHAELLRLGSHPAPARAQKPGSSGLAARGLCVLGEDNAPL
Outline: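 HEK293 cells stably expressing human KISS1R were loaded with calcium dye for 1 h at 37 C, then given compound; fluorescence (Ex/Em 480/540) was read kinetically for 3 min. Fifteen concentrations, triplicate.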

[3] = G protein-coupled receptor (GPCR) small molecule agonists, calcium flux assay: HEK293 wild type cell line counter screen (AID 1920065); further: on the % scale 0 is the no-effect control and ±100 the full control effect
Outline: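 Wild-type HEK293 cells plated 18 h, loaded with calcium dye 1 h at 37 C, then compounds added in agonist mode (ATP as positive control). Kinetic fluorescence Ex/Em 480/540 recorded 3 min at 1 sec intervals; 15 concentrations, triplicate.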

[4] = p53 small molecule agonists, cell-based qHTS assay with human liver microsomes (AID 1963577);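 further: p53 response element beta-lactamase reporter cells with liver microsomes plus NADPH; on the % scale 0 is the no-effect control and ±100 the full control effect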
Outline: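 16 h, 37 C exposure of p53RE-bla cells to compounds with human liver microsomes and NADPH (0.5 mg/mL final each); detection via LiveBLAzer mixture, 2 h dark at room temperature.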

[5] = p53 small molecule agonists, cell-based qHTS assay with rat liver microsomes (AID 1963578); further: on the % scale 0 is the no-effect control and ±100 the full control effect
Outline: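 With rat liver microsomes and NADPH present (0.5 mg/mL final each), p53RE-bla cells are treated with compound for 16 h at 37 C. LiveBLAzer detection mixture is then applied for 2 h at room temperature in the dark.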

[6] = p53 small molecule agonists, cell-based qHTS assay with human liver microsomes: qHTS cell viability counter screen (AID 1963579); further: on the % scale 0 is the no-effect control and ±100 the full control effect; nearly all actives have a fitted effect of over 45% in size
Outline: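 In this multiplexed counter screen, the reporter plates were subsequently treated with CellTiter-Glo so that cell viability, reflected by luminescence, could be recorded for p53RE-bla cells dosed 16 h with compounds under microsomal activation (HLM and NADPH).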

[7] = p53 small molecule agonists, cell-based qHTS assay with rat liver microsomes: qHTS cell viability counter screen (AID 1963580); further: on the % scale 0 is the no-effect control and ±100 the full control effect; nearly all actives have a fitted effect of over 45% in size
Outline: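 Intracellular ATP, by CellTiter-Glo luminescence, defines viability. HCT-116 p53RE-bla cells, 4,000 per well, were compound-treated in the presence of rat liver microsomes and NADPH for 16 h at 37 C.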

[8] = p53 small molecule agonists, cell-based qHTS assay: qHTS cell viability counter screen (AID 1963581); further: nearly all actives have a fitted effect of over 45% in size; further: potency means the concentration at half of the fitted maximal effect
Outline: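 p53RE-bla HCT-116 cells, compounds added 5 h after plating and incubated 16 h at 37 C. Cytotoxicity measured in the same wells as intracellular ATP by CellTiter-Glo luminescence after 30 min at room temperature.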

[9] = p53 small molecule agonists, cell-based qHTS assay (AID 1963582; active means well fitted activation curve with a large enough effect in the signal ratio in the repeat runs, not every such curve was filed as active; the % refers to the signal ratio; further: on the % scale 0 is the no-effect control and ±100 the full control effect)
Outline: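 p53RE-bla reporter cells, compounds added in DMSO after 5 h plating, incubated 16 h at 37 C. Beta-lactamase read via 2 h room-temperature LiveBLAzer B/G FRET substrate, fluorescence intensity.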

[10] = molecular target: 5-hydroxytryptamine receptor 2A (Homo sapiens) (UniProt P28223); assay: 5-hydroxytryptamine receptor 2A (HTR2A) small molecule agonists, cell-based qHTS assay (AID 1963587); further: nearly all actives have a fitted effect of over 30% in size; further: potency means the concentration at half of the fitted maximal effect
Sequence of 5-hydroxytryptamine receptor 2A (Homo sapiens) (P28223 whole entry, looked up): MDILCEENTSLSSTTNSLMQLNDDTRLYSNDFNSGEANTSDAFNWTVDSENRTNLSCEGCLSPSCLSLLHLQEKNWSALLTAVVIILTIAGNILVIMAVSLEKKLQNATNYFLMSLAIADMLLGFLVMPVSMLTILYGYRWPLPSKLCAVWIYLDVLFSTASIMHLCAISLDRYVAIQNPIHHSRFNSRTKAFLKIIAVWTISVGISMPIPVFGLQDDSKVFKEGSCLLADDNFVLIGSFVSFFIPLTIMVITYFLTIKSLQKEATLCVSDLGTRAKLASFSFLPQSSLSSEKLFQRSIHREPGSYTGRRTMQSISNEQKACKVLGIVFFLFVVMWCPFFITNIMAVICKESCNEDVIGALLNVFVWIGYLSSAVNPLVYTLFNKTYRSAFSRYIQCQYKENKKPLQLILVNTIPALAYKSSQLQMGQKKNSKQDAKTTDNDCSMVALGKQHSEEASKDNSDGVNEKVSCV
Outline: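 Kinetic calcium-flux fluorescence (2 min, 1 sec intervals) after compound addition in agonist mode. HTR2A-CHO cells were cultured 18 h, then dye-loaded 1 h at 37 C.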

[11] = molecular target: Muscarinic acetylcholine receptor M1 (Homo sapiens) (UniProt P11229); assay: Cholinergic receptor muscarinic 1 (CHRM1) small molecule antagonists, cell-based qHTS assay (AID 1963588); further: on the % scale 0 is the no-effect control and ±100 the full control effect; nearly all actives have a fitted effect of over 40% in size
Sequence of Muscarinic acetylcholine receptor M1 (Homo sapiens) (P11229 whole entry, looked up): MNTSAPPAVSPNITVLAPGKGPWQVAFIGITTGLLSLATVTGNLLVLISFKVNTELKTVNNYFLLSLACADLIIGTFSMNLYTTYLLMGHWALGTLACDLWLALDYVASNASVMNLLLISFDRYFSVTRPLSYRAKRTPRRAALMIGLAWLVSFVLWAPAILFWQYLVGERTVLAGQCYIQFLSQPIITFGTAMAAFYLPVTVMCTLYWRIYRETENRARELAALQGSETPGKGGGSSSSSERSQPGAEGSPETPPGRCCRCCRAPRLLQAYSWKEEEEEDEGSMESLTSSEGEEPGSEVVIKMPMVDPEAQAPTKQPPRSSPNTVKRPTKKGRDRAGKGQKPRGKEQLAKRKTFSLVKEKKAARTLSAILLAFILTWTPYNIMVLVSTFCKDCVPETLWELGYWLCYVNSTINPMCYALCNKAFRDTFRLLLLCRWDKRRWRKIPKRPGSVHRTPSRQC
Outline: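 CHRM1-CHO calcium-flux assay, antagonist mode. Cells were seeded 18 h, dye-loaded 1 h at 37 C and given compound for 5 min at RT, then acetylcholine was added at 50nM. FDSS fluorescence was read 3 min; 15 concentrations, three runs.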

[12] = molecular target: Muscarinic acetylcholine receptor M1 (Homo sapiens) (UniProt P11229); assay: Cholinergic receptor muscarinic 1 (CHRM1) small molecule agonists, cell-based qHTS assay (AID 1963589); further: on the % scale 0 is the no-effect control and ±100 the full control effect; nearly all actives have a fitted effect of over 35% in size
Outline: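 CHO cells stably expressing human CHRM1 were loaded with calcium dye for 1 h at 37 C, then compound was added in agonist mode. Intracellular calcium fluorescence was followed kinetically at 1 s intervals. Fifteen concentrations were tested in three independent runs.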

[13] = cAMP Responsive Elements (CRE) small molecule agonists, cell-based qHTS assay (AID 1963590); further: on the % scale 0 is the no-effect control and ±100 the full control effect
Outline: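 CRE-bla HEK 293T cells, 2,000/well in DMEM with 10% dialyzed FBS and 25 mM HEPES, pre-incubated 18 h at 37 C, then exposed to compound 3 h at 37 C. Beta-lactamase reporter read with LiveBLAzer B/G FRET substrate after 2 h at room temperature.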

[14] = molecular target: Beta-2 adrenergic receptor (Homo sapiens) (UniProt P07550); assay: Adrenergic beta2 receptor (ADRB2) small molecule antagonists, cell-based qHTS assay (AID 1963592); further: series mostly up to about 92 µM; on the % scale 0 is the no-effect control and ±100 the full control effect; nearly all actives have a fitted effect of over 50% in size
Sequence of Beta-2 adrenergic receptor (Homo sapiens) (P07550 whole entry, looked up): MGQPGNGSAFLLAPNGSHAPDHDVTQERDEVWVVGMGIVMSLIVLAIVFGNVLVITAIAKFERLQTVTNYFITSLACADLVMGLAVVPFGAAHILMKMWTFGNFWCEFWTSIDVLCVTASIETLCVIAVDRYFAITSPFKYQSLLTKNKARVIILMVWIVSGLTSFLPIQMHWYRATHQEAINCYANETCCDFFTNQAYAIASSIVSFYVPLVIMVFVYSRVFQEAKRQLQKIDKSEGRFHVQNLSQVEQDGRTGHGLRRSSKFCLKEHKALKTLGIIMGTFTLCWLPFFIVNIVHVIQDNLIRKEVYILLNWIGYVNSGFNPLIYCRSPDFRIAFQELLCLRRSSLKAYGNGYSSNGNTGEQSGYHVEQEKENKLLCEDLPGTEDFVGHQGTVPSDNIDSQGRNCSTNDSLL
Outline: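 Cells (CHO, stable ADRB2 overexpression) incubated 18-20hr at 37C; compounds added from DMSO; agonist mix (1nM isoproterenol, 100uM IBMX, 25uM Ro-20-1724) added; 0.5hr RT; d2-cAMP and anti-cAMP-cryptate added; 1hr RT; 665/615 nm read.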

[15] = molecular target: Beta-2 adrenergic receptor (Homo sapiens) (UniProt P07550); assay: Adrenergic beta2 receptor (ADRB2) small molecule agonists, cell-based qHTS assay (AID 1963593)
Outline: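 CHO cells stably over-expressing ADRB2 were plated overnight at 37C, then dosed with compounds plus a stimulation mix containing 100uM IBMX and 25uM Ro-20-1724 for 0.5hr at room temperature. cAMP was measured by HTRF competition, 1hr.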

[16] = molecular target: D(2) dopamine receptor (Homo sapiens) (UniProt P14416); assay: Dopamine D2 receptor (DRD2) small molecule antagonists, cell-based qHTS assay (AID 1963595; active means well fitted inhibition curve with a large enough effect in the signal ratio in the repeat runs, with a control signal flat; the % refers to the signal ratio; further: potency means the concentration at half of the fitted maximal effect)
Sequence of D(2) dopamine receptor (Homo sapiens) (P14416 whole entry, looked up): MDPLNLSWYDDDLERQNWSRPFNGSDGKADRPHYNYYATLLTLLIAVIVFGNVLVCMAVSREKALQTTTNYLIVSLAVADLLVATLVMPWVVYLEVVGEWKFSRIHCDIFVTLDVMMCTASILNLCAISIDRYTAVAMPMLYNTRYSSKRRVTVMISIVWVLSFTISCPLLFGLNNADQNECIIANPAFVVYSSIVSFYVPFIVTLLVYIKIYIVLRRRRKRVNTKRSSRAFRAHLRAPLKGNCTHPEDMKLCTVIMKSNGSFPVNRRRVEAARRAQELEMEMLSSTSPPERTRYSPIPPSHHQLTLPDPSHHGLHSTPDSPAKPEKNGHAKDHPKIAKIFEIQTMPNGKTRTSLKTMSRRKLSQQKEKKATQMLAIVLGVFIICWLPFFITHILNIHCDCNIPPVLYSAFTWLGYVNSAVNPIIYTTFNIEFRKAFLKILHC
Outline: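 Stable D2 receptor HEK293 line, 24 h after seeding. Compound preincubated 10 min, then quinpirole (12 nM) with forskolin analogue NKH477 (200 nM), 30 min, room temperature. Detection by time-resolved FRET of cAMP.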

[17] = Nuclear factor erythroid 2-related factor 2/antioxidant responsive element (Nrf2/ARE) small molecule agonists: qHTS cell viability counter screen in human keratinocytes (AID 1919968; active means well fitted curve in the direction sought with a large enough effect in the repeat runs; an effect the other way counts as inactive or inconclusive; further: potency means the concentration at half of the fitted maximal effect; nearly all actives have a fitted effect of over 55% in size)
Outline: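 KeratinoSens HaCaT cells, 1,500/well, preincubated 5 h, then exposed to compounds in DMSO for 23 h at 37 C/5% CO2. Viability read as CellTiter-Fluor fluorescence after 1 h, in the same wells as the ARE-luciferase read.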

[18] = molecular target: 5-hydroxytryptamine receptor 2A (Homo sapiens) (UniProt P28223); assay: 5-hydroxytryptamine receptor 2A (HTR2A) small molecule antagonists, cell-based qHTS assay (AID 1963586); further: on the % scale 0 is the no-effect control and ±100 the full control effect; nearly all actives have a fitted effect of over 45% in size
Outline: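 Antagonist-mode intracellular calcium assay: DOI (4 nM) added after 5 min compound pre-incubation at room temperature to dye-loaded HTR2A-CHO cells. Fluorescence followed for 3 min, sampled every second.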

[19] = molecular target: D(2) dopamine receptor (Homo sapiens) (UniProt P14416); assay: Dopamine D2 receptor (DRD2) small molecule agonists, cell-based qHTS assay (AID 1963594); further: on the % scale 0 is the no-effect control and ±100 the full control effect; nearly all actives have a fitted effect of over 35% in size
Outline: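 cAMP accumulation in DRD2-HEK293 cells measured by HTRF after 1 h detection; compounds added 10 min before NKH477 (200nM […]) forskolin-analogue stimulation, 30 min at room temperature, with Ro20-1724 present at 0.1 mM final.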

[20] = cAMP Responsive Elements (CRE) small molecule antagonists, cell-based qHTS assay (AID 1963591; active means well fitted inhibition curve with a large enough effect in the signal ratio in the repeat runs, not every such curve was filed as active; the % refers to the signal ratio; further: on the % scale 0 is the no-effect control and ±100 the full control effect)
Outline: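 CRE-bla HEK293T cells plated 18 h, then given compound plus NKH477 at 0.25 uM final for 3 h at 37C. Beta-lactamase reporter read with LiveBLAzer B/G FRET substrate after 2 h at room temperature.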

C=CCN1C[C@H](C(=O)N(CCCN(C)C)C(=O)NCC)C[C@@H]2c3cccc4[nH]cc(c34)C[C@H]21
inactive: Potency [1] | Potency [2] | Potency [3] | Potency [4] | Potency [5] | Potency [6] | Potency [7] | Potency [8] | Potency [9] | Potency [11] | Potency [12] | Potency [13] | Potency [14] | Potency [15] | Potency [16]
active: Potency [10] 0.0019 µM

CCOc1nc2cccc(C(=O)OC(C)OC(=O)OC3CCCCC3)c2n1Cc1ccc(-c2ccccc2-c2nn[nH]n2)cc1 (configuration not stated)
inactive: Potency [3] | Potency [4] | Potency [5] | Potency [18] | Potency [11] | Potency [12] | Potency [14] | Potency [15] | Potency [19] | Potency [16]
active: Potency [17] 48.5 µM | Potency [8] 14.5 µM

CC(=O)Oc1ccc([N+](=O)[O-])cc1CCl
inactive: Potency [1] | Potency [2] | Potency [3] | Potency [4] | Potency [5] | Potency [6] | Potency [7] | Potency [8] | Potency [9] | Potency [18] | Potency [10] | Potency [11] | Potency [12] | Potency [13] | Potency [20] | Potency [15] | Potency [19] | Potency [16]

CN(C)c1ccc(SC#N)cc1
inactive: Potency [1] | Potency [2] | Potency [3] | Potency [4] | Potency [5] | Potency [6] | Potency [7] | Potency [8] | Potency [9] | Potency [18] | Potency [10] | Potency [11] | Potency [12] | Potency [13] | Potency [20] | Potency [14] | Potency [19]

CCCCCCCCCCCCCCCS(=O)(=O)Oc1ccccc1
inactive: Potency [1] | Potency [2] | Potency [3] | Potency [4] | Potency [5] | Potency [6] | Potency [7] | Potency [8] | Potency [9] | Potency [18] | Potency [10] | Potency [11] | Potency [12] | Potency [20] | Potency [14] | Potency [19] | Potency [16]

Nc1cc(Cl)c([N+](=O)[O-])cc1O
inactive: Potency [1] | Potency [2] | Potency [3] | Potency [4] | Potency [5] | Potency [6] | Potency [7] | Potency [8] | Potency [9] | Potency [18] | Potency [11] | Potency [12] | Potency [13] | Potency [20] | Potency [14] | Potency [15] | Potency [19] | Potency [16]

CN1CCN(c2cc3c(nn2)Oc2ccccc2N3C)CC1
inactive: activity change [1] -0.362% [at 11.8 µM, active compounds read high] | activation [2] -0.078% [at 15.8 µM] | activation [3] -0.0481% [at 11.8 µM] | activation [4] -1.74% [at 13.5 µM] | activation [5] 0.736% [at 13.6 µM] | activity change, negative = cytotoxicity [6] -6.1% [at 13.5 µM] | activity change, negative = cytotoxicity [7] 0.69% [at 13.5 µM] | activity change, negative = cytotoxicity [8] -9.68% [at 13.5 µM] | activation [9] 6.54% [at 13.5 µM] | activation [10] -12.8% [at 15.9 µM] | activity, negative = inhibition [11] -12.9% [at 12.6 µM] | activation [12] 3.18% [at 15.8 µM] | activation [13] 1.47% [at 19 µM] | activity change, negative = inhibition [20] 0.639% [at 18.9 µM] | activity change, negative = inhibition [14] 3.6% [at 19 µM] | activation [15] 4.93% [at 19 µM] | activation [19] 11.1% [at 19 µM] | activity change, negative = inhibition [16] -3.28% [at 18.9 µM]

CCCCC/C=C\C=C\C(=O)OCC
inactive: Potency [1] | Potency [2] | Potency [3] | Potency [4] | Potency [5] | Potency [6] | Potency [7] | Potency [8] | Potency [9] | Potency [11] | Potency [12] | Potency [14] | Potency [15] | Potency [19] | Potency [16]

CCCCOC(=O)c1ccccc1C(=O)OCC(CC)CCCC (configuration not stated)
inactive: Potency [1] | Potency [2] | Potency [3] | Potency [4] | Potency [5] | Potency [6] | Potency [7] | Potency [8] | Potency [9] | Potency [18] | Potency [10] | Potency [11] | Potency [12] | Potency [13] | Potency [14] | Potency [19] | Potency [16]

Sc1nc2ccccc2s1
inactive: Potency [1] | Potency [2] | Potency [3] | Potency [4] | Potency [5] | Potency [6] | Potency [7] | Potency [8] | Potency [9] | Potency [18] | Potency [10] | Potency [12] | Potency [13] | Potency [20] | Potency [14] | Potency [15] | Potency [19] | Potency [16]

CCOc1ccc(N=Nc2ccc(/C=C/c3ccc(N=Nc4ccc(OCC)cc4)cc3S(=O)(=O)O)c(S(=O)(=O)O)c2)cc1
inactive: Potency [1] | Potency [2] | Potency [3] | Potency [4] | Potency [5] | Potency [6] | Potency [7] | Potency [8] | Potency [9] | Potency [18] | Potency [11] | Potency [12] | Potency [13] | Potency [14] | Potency [16]

Oc1ccc(CCNCCCCCCNCCc2ccccc2)cc1O
active: Potency [16] 8.41 µM
inactive: Potency [1] | Potency [2] | Potency [3] | Potency [4] | Potency [5] | Potency [6] | Potency [7] | Potency [8] | Potency [9] | Potency [10] | Potency [11] | Potency [12] | Potency [20] | Potency [14] | Potency [19]
